TSG101-PTAP inh: blocks PTAP/TSG101 interaction to inhibit HIV-1 budding | Potency, µM (titrated, usually from 115 µM), without a hit: at the highest dose activity change, negative = inhibition, usual class: inhibitors | 340,000 tested, under 10 active | AID 493005 | Fluorescence polarization, FITC-PTAP peptide / Tsg101 binding | Q99816; active = well fitted inhibition curve with a large enough effect in the main read-out, with a control signal flat, not every such curve was filed as active; inconclusive = small, poorly fitted or top-dose-only effect, or effect the other way, or a change in a side signal; inactive = no such curve, though single readings can be large or run the other way; also: potency is read from the fitted curve at half-maximal effect; % of control where 0% means no effect
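Fluorescence polarization binding of Tsg101 binding domain (10 uM final) to FITC-labeled PTAP peptide (50 nM final) in HEPES pH 7.5 buffer with NaCl, Tween 20, EDTA, TCEP. Compounds added before peptide; binding 20 min at RT.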
KCNH2 WT inh: blocks the wildtype human KCNH2 potassium channel; actives 0.37% (n = 340,000); Q12809; activity change, % at 1.84 µM; U2OS, BacMam KCNH2, thallium flux FluxOr; stronger effect = lower value;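 active = maximum activity change below -70%; inconclusive = maximum activity change between -70% and -50%; inactive = maximum activity change above -50%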; also: % is scaled to controls: 0 for no effect and ±100 for the full control effect
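U2OS cells were transduced with wild-type KCNH2 virus (2.03 x 10^8 / mL) for 4 h at room temperature, then cultured overnight at 37 C. Thallium flux was read with FluxOr dye. Rate constants were normalized to DMSO controls.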
KCNH2 3.1 block: blocks the human KCNH2 3.1 channel isoform | U2OS KCNH2 3.1, thallium flux FluxOr; stronger effect = lower value | activity change, % (tested at about 1.8 µM) | actives 0.95% (n = 340,000);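 active = maximum activity change below -70%; inconclusive = maximum activity change from -70% to -50%; inactive = maximum activity change above -50%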;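 also: thallium influx rate constant from kinetic fluorescence after stimulation buffer; % is scaled to controls: 0 for no effect and ±100 for the full control effect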
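Thallium flux via FluxOr fluorescence (Red40 quencher, 45 min loading) in U2OS cells virally expressing the KCNH2 3.1 isoform (1.77 x 10^8 /mL virus, overnight at 37 C). Rate constants from 2-min kinetic reads post-stimulation, normalised to positive and negative controls.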
GRP78 ERSR act: induces the endoplasmic reticulum stress response in human glioma cells; U87-MG GRP78 promoter luciferase reporter, 16 h; actives 0.02% (n = 420,000); Potency, µM, inactives show top-dose activation, usual class: activators; active = well fitted activation curve with a large enough effect; inconclusive = small, poorly fitted or top-dose-only effect; inactive = no such curve, though single readings can be large or run the other way; also: potency is read from the fitted curve at half-maximal effect; series mostly up to about 76 µM; % of control where 0% means no effect; nearly all actives have a fitted effect of over 35% in size
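Stably transfected U87-MG glioma cells carrying a GRP78-based luciferase sensor; 16 h compound incubation. Luminescence end-point read 10 min after Bright-Glo addition at room temperature.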
TRPML1 ag: agonists of human TRPML1 channel; activation, % (concentration not given with the values); AID 624414; TRPML1-expressing cells, Ca2+ dye fluorescence, FDSS; Q9GZU1; actives 0.12% (n = 410,000); in the data active = activation above about 50%; inconclusive = mostly about 30% to 49%; also: 0% is about no effect
Target sequence (Q9GZU1 whole entry, looked up): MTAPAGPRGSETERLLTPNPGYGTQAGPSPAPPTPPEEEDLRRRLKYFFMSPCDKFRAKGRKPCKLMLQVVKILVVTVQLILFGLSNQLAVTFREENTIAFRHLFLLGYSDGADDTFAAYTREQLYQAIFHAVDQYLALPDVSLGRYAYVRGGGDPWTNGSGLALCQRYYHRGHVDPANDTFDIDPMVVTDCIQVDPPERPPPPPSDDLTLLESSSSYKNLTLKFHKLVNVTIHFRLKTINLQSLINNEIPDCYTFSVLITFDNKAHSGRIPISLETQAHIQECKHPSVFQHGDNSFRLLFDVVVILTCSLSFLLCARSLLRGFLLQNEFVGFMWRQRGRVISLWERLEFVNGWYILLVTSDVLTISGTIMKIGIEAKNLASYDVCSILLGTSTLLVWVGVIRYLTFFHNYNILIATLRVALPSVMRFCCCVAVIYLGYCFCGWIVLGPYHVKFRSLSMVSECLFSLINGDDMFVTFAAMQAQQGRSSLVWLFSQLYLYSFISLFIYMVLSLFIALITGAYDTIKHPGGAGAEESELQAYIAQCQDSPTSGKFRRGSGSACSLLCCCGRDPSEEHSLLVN
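Kinetic FDSS Ca2+ read in Tet-induced TRPML1-DL cells (ABD Ca8 dye plus quencher, 45-90 min RT loading): baseline, then compound, then 110 s agonist window; EC80 agonist 54-4 at 4uM final added afterwards for a 110 s antagonist window.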
TRPML1 blocker: human mucolipin-1 channel inhibition | Q9GZU1 | TRPML1-inducible cells, Ca2+ dye fluorescence, FDSS; stronger effect = lower value; inhibition of EC80 agonist-evoked calcium signal | activity change, negative = inhibition, % (no concentration beside the values) | actives 0.02% (n = 390,000) | AID 624415; in the data active = activity change below about -50%; inconclusive = between about -30% and that limit;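 also: stimulus is agonist 54-4 at its EC80 concentration; % is scaled to controls: 0 for no effect and ±100 for the full control effect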
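Calcium fluorescence in TRPML1-DL cells induced overnight with Tet: a 110 s read after compound pin addition, then a 110 s antagonist read after challenge with 54-4 at 4 uM final (EC80).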
* marks the source's active call; other numbers are inactive results; ? = inconclusive; nt = no result shown; ! = not confirmed by another sample. Sampled rows, rich in hits. Any-hit rate of the full collection: about 1%.

SMILES | TSG101-PTAP inh | KCNH2 WT inh | KCNH2 3.1 block | GRP78 ERSR act | TRPML1 ag | TRPML1 blocker
COC(=O)c1c(NC(=O)C2COc3ccccc3O2)sc2c1CCN(Cc1ccccc1)C2 (stereo not drawn) | 3% | 3 | -92* | -5% | 0 | 6
Cc1nc2sccn2c1CN1CCC2(CC1)CC2C(=O)Nc1ccc2c(c1)OCO2 (stereo not drawn) | nt | nt | nt | -5% | nt | nt
COc1cc(CN2CCC3(CC2)CC3C(=O)Nc2ccc3sc(C)nc3c2)ccc1F (stereo not drawn) | nt | nt | nt | -6% | nt | nt
Cc1cc(N2CCN(c3ccc(C(F)(F)F)cc3[N+](=O)[O-])CC2)c2ccccc2n1 | -7% | -98* | -102* | -2% | -1 | -4
O=[N+]([O-])c1ccc(-c2cn(-c3ccccc3)c(=S)[nH]2)cc1 | -3% | -8 | -14 | -1% | 0 | 11
COc1ccccc1N1CCN(C2CCCCC2NS(=O)(=O)c2ccc(Cl)cc2)CC1 (stereo not drawn) | -12% | 4 | ? | -4% | 0 | 82
COc1ccc(Nc2nc(N)nc(CSc3nc4ccccc4s3)n2)cc1 | nt | nt | nt | -3% | 2 | 1
N=c1n(CCN2CCCC2)c2ccccc2n1CC(O)c1ccc(Cl)c(Cl)c1 (stereo not drawn) | -2% | nt | -84* | -11% | 1 | 9
COc1cccc(CNC(=O)c2c(OC)cc(=O)n3c2CCN(C(=O)c2ccc(C)s2)CC3)c1 | nt | nt | nt | -2% | nt | nt
CC(NC(=O)c1cc(F)ccc1F)c1nnc2n1CCN(Cc1ccccc1O)CC2 (stereo not drawn) | nt | nt | nt | 0% | nt | nt
CCN1CCC[C@@H]1CNC(=O)c1cc(S(=O)(=O)CC)ccc1OC | nt | nt | nt | -5% | nt | nt
CCn1c(-c2ccccc2F)nc2cc(NC(C)=O)cc(C(=O)NCc3ncc(C)[nH]3)c21 | nt | nt | nt | -3% | nt | nt
C=Cc1ccc(C(=O)N2CCc3c(cnc(C)c3CNC(=O)c3ccc4c(c3)OCO4)C2)cc1 | nt | nt | nt | 1% | nt | nt
Brc1ccc(-c2ccc(/C=N/Nc3nc(N4CCOCC4)nc(N4CCOCC4)n3)o2)cc1 | -3% | -5 | -95* | -2% | 0 | -11
COc1ccc(CCNC(=O)c2ccc(=O)[nH]c2)cc1 | 0% | 0 | -71* | -4% | 1 | 33
CCCCCN1CSC(=S)N(Cc2ccccc2)C1 | -1% | -74* | -22 | -5% | 1 | 13
CCCCCCCCCCOC(=O)Cn1c(COc2ccc(OC)cc2)[n+](C)c2ccccc21 | -5% | -116*! | -93*! | -12% | 0 | -10
Cc1ccc(C(=O)NC(=S)NNC(=O)c2ccccc2)cc1 | -7% | -32 | 13 | 1% | 69* | -14
Cc1ncc2c(c1CNS(=O)(=O)N(C)C)CCN(C(=O)/C=C/c1ccccc1)C2 | nt | nt | nt | -6% | nt | nt
CC(NC(CCc1ccccc1)C(=O)O)C(=O)N1CCCC1C(=O)O (stereo not drawn) | nt | nt | nt | -4% | nt | nt
O=C(Nc1ccccc1N1CCOCC1)c1ccc(Cl)nc1 | -1% | 2 | -105* | -4% | 0 | -4
CN(C)c1ccc(/C=C/c2ccnc3c(Cl)ccc(Cl)c23)cc1 | nt | nt | nt | 1% | 64* | nt
CCc1ccc(NC(=O)C(=O)NCCN2CCN(Cc3ccc([N+](=O)[O-])cc3)CC2)cc1 | 1% | -91* | -106* | -7% | 1 | -3
O=C(CCCN1CCC(NC(=O)c2ccccc2)CC1)c1ccc(Cl)cc1 | 0% | -4 | -106* | -2% | 0 | -3
Cc1ccc2c(c1)cc(CN(C)Cc1nc(C)cs1)c(=O)n2C | nt | nt | nt | -2% | nt | nt
SMILES | TSG101-PTAP inh | KCNH2 WT inh | KCNH2 3.1 block | GRP78 ERSR act | TRPML1 ag | TRPML1 blocker
Cc1ncc2c(c1CNS(=O)(=O)N(C)C)CCN(C(=O)/C=C/c1cccc(F)c1)C2 | nt | nt | nt | -5% | nt | nt
CCN(CC)c1ccc(/C=C/c2ccc3ccccc3n2)cc1 | nt | nt | nt | -9% | 1 | nt
CCOc1ccc(N(CC(=O)NC2CCCCC2)C(=O)CCC(=O)Nc2nccs2)cc1 | -1% | 5 | -91* | -1% | 0 | 38
CC(=O)N1CCCc2cc(S(=O)(=O)CCC(=O)N3CCN(c4cccc(C)c4)C(C)C3)ccc21 (stereo not drawn) | -5% | -4 | -93* | -5% | -1 | 17
COc1ccc(Nc2nc(N)nc(CN3CCN(c4ccc(F)cc4)CC3)n2)cc1 | -6% | 47 | -77* | -3% | -1 | -8
Nc1nonc1OCCN1CCN(c2ccc([N+](=O)[O-])c3cccnc23)CC1 | -3% | 2 | -30 | -2% | 2 | 10
CSc1ccc(/C=N/NC(=O)CN2CCN(Cc3ccccc3Cl)CC2)cc1 | -1% | 29 | -82* | -2% | 1 | -5
CCN1/C(=C\C=C(C(C)=O)C(C)=O)Sc2ccccc21 | ? | -3 | -2 | 1% | 21 | -2
CCc1ccc(NC(=O)COC(=O)/C=C/c2ccco2)cc1 | -2% | 18 | -121* | 3% | 3 | 16
CCc1cccc2c1NC(=O)C21N2CCCC2C(C(=O)c2ccc3ccccc3c2)C12C(=O)Nc1ccccc12 (stereo not drawn) | -5% | -2 | -113* | 5% | 3 | 29
Cc1cccc(C2c3[nH]c4ccccc4c3CCN2Cc2cccn2-c2ncccn2)c1 (stereo not drawn) | 1% | ? | ? | -2% | 0 | -3
Cc1ccc(N2CC(C(=O)Nc3nnc(SCC(=O)NCC4CCCO4)s3)CC2=O)cc1C (stereo not drawn) | nt | -4 | 17 | -1% | 0 | 26
O=C(NC1CCN(Cc2ccc(Cl)c(Cl)c2)CC1)c1ccccc1 | -5% | 42 | -49 | -7% | 0 | 12
COc1cc2c(NC3CCN(C(C)C)CC3)nc(N3CCCN(C)CC3)nc2cc1OCCCN1CCCC1 | nt | nt | nt | -5% | 0 | nt
CC1CCN(CCCNC(=O)c2cc3c(s2)-c2ccccc2OC3)CC1 | -3% | 14 | -45 | 1% | 0 | 1
COC(=O)c1ccc(CN2CCOc3ccc(CN4CCC(O)(c5cccnc5)CC4)cc3C2)cc1 | nt | nt | nt | -3% | nt | nt
CN1/C(=C\C=C2/SC(=S)NC2=O)C(C)(C)c2ccccc21 | ? | -22 | -13 | -3% | 85* | -2
O=C(NC1CCCCC1)c1cc(-c2cccs2)on1 | -8% | -10 | -71* | 6% | 0 | -6

Screens: PubChem BioAssay, National Center for Advancing Translational Sciences (NCATS)
